Common to all, as to test: NCI-60 one-dose screen, 48 h (100 = growth as untreated, 0 = no growth, -100 = all killed)
One test has as its system SK-MEL-2 melanoma. The note with it: 10 µM unless noted.
A further test deals with EKVX NSCLC. The following applies: 10 µM unless noted.
Another test has as its system SN12C renal. The note with it: 10 µM unless noted.
For another test, the system named is UO-31 renal. The following applies: 10 µM unless noted.
In another test the test system is TK-10 renal. The note with it: 10 µM unless noted.
In a further test the test system is ACHN renal. The note with it: 10 µM unless noted.
In another test the test system is CAKI-1 renal. The following applies: 10 µM unless noted.
The subject of a further test is A498 renal. The following applies: 10 µM unless noted.
A further test deals with CCRF-CEM leukemia. The following applies: 10 µM unless noted.
Another test deals with MOLT-4 leukemia. The following applies: 10 µM unless noted.
Another test concerns SR leukemia. The following applies: 10 µM unless noted.
For another test, the system named is RPMI-8226 leukemia. The following applies: 10 µM.
A further test concerns OVCAR-8 ovarian. The following applies: 10 µM unless noted.
A further test deals with OVCAR-5 ovarian. The following applies: 10 µM unless noted.
The test system of another test is OVCAR-4 ovarian. The following applies: 10 µM unless noted.
Another test has as its system SK-OV-3 ovarian. The following applies: 10 µM.
The subject of another test is IGROV1 ovarian. The note with it: 10 µM unless noted.
The subject of a further test is OVCAR-3 ovarian. The note with it: 10 µM unless noted.
For the next test, the system named is HS 578T breast. The following applies: 10 µM unless noted.
For the next test, the system named is NCI/ADR-RES ovarian. The following applies: 10 µM unless noted.

Structures are written as SMILES. About 83,000 compounds went through this panel and 20% of them were active in at least one assay; those are over-represented in the sample as a whole.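 Negative percent growth values reflect cell death: -40 means 40% of the cells present at the start died, and -100 means all died.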 A number with no mark means an inactive call. The source made the active and inactive calls. Rule for the calls: active = growth percent below 10; inactive = the rest.

With `O=C1NC(=S)S/C1=C\c1cccc([N+](=O)[O-])c1`, the growth was 103% with SK-MEL-2 melanoma; 90.4% with EKVX NSCLC; 94.1% with SN12C renal; 65.1% in the test on UO-31 renal; 107% with TK-10 renal; 89.2% in the test with ACHN renal. Besides, the growth with CAKI-1 renal is 87.5%; in the test on A498 renal it was 96.1%; in the test with CCRF-CEM leukemia, 78.2%; with MOLT-4 leukemia, 85.5%; with SR leukemia, 70.1%; with RPMI-8226 leukemia, 62.8%. For the same compound, the growth in the test on OVCAR-8 ovarian is 101%; in the test with OVCAR-5 ovarian, 96.9%; with OVCAR-4 ovarian, 88.5%; with SK-OV-3 ovarian, 104%; in the test with IGROV1 ovarian, 120%; with OVCAR-3 ovarian, 100%. The results for the growth with HS 578T breast and in the test on NCI/ADR-RES ovarian were 118% and 96.8%, respectively.

With `CCN1C(=O)C2(Nc3ccccc3S2)c2cc(C)ccc21` (stereo not drawn), the growth in the test on SK-MEL-2 melanoma is 111%; in the test on EKVX NSCLC it was 103%; in the test with SN12C renal, 97.7%; in the test on UO-31 renal, 79.3%; in the test with TK-10 renal, 107%; with ACHN renal it was 94.2%. Moreover, the growth in the test on CAKI-1 renal was 99%; with A498 renal it was 138%; with CCRF-CEM leukemia, 9.42% (active); in the test with MOLT-4 leukemia, 100%; in the test on SR leukemia, 111%; in the test with RPMI-8226 leukemia, 92.9%. Further, the growth was 97.8% with OVCAR-8 ovarian; 91.8% in the test with OVCAR-5 ovarian; 95.9% in the test on OVCAR-4 ovarian; 100% in the test with SK-OV-3 ovarian; 98.2% in the test on IGROV1 ovarian; 108% with OVCAR-3 ovarian. For the same compound, the growth is 116% in the test on HS 578T breast and 101% in the test on NCI/ADR-RES ovarian.

On to `COc1cc(/C=C/c2cc(/C=C/c3ccc(O)c(OC)c3)n(-c3ccccc3)n2)ccc1O`, for which the growth with SK-MEL-2 melanoma is -48.1% (active); in the test on EKVX NSCLC, -38.8% (active); with SN12C renal it was -3.11% (active); in the test with UO-31 renal it was -44.6% (active); with TK-10 renal, 6.18% (active); in the test with ACHN renal it was 2.77% (active). The growth was -60.4% (active) in the test with CAKI-1 renal; -25.2% (active) in the test with A498 renal; -5.12% (active) in the test on CCRF-CEM leukemia; -39.9% (active) in the test on MOLT-4 leukemia; -13.9% (active) in the test with SR leukemia; -33.6% (active) in the test on RPMI-8226 leukemia. In addition, the growth was -13.1% (active) in the test with OVCAR-8 ovarian; -7.74% (active) in the test on OVCAR-5 ovarian; 4.49% (active) in the test on OVCAR-4 ovarian; -53.1% (active) with SK-OV-3 ovarian; -21.2% (active) with IGROV1 ovarian; -46.9% (active) with OVCAR-3 ovarian. Besides, the results for the growth with HS 578T breast and in the test on NCI/ADR-RES ovarian were -13% (active) and 3.18% (active), respectively.

On to `COc1ccccc1/C=C/C(=O)/C=C/c1ccccc1O`, for which the growth with SK-MEL-2 melanoma is 72.5%; with EKVX NSCLC, 46.2%; in the test on SN12C renal, -18.7% (active); in the test with UO-31 renal it was -83.4% (active); in the test on TK-10 renal it was -0.117% (active); in the test with ACHN renal, -81.1% (active). Also, the growth in the test with CAKI-1 renal is -62.5% (active); in the test with A498 renal it was 108%; in the test on CCRF-CEM leukemia it was -44.1% (active); in the test with MOLT-4 leukemia, -26.3% (active); in the test with SR leukemia, -61.2% (active); in the test with RPMI-8226 leukemia it was -53.7% (active). Besides, the growth was 2.91% (active) with OVCAR-8 ovarian; -35% (active) in the test on OVCAR-5 ovarian; 12.6% in the test with OVCAR-4 ovarian; 88.9% in the test with SK-OV-3 ovarian; 5.17% (active) in the test with IGROV1 ovarian; -40.9% (active) in the test with OVCAR-3 ovarian. Further, the growth in the test with HS 578T breast was -40.9% (active); in the test with NCI/ADR-RES ovarian it was -19.4% (active).

Regarding `O=C(Nc1ccccc1)Oc1cccc2cccnc12`, the growth was 93.9% with SK-MEL-2 melanoma; 82.2% in the test on EKVX NSCLC; 94.9% in the test with SN12C renal; 68.1% in the test on UO-31 renal; 104% with TK-10 renal; 84.7% in the test on ACHN renal. For the same compound, the growth in the test with CAKI-1 renal is 93.9%; with A498 renal, 119%; with CCRF-CEM leukemia it was 7.23% (active); with MOLT-4 leukemia, 55.3%; in the test on SR leukemia, 48.2%; with RPMI-8226 leukemia, 76.2%. For the same compound, the growth is 74.4% in the test on OVCAR-8 ovarian; 92.9% with OVCAR-5 ovarian; 76.8% with OVCAR-4 ovarian; 112% in the test on SK-OV-3 ovarian; 20.4% in the test on IGROV1 ovarian; -19.4% (active) in the test on OVCAR-3 ovarian. Also, the results for the growth in the test with HS 578T breast and in the test on NCI/ADR-RES ovarian were 116% and 78.5%, respectively.

With `CCCCC/C=C\C/C=C/CCCCCCCCNC(=O)Nc1ccc([N+](=O)[O-])cc1`, the growth in the test with SK-MEL-2 melanoma is 119%; with EKVX NSCLC, 79.1%; with SN12C renal, 83.2%; in the test on UO-31 renal it was 60.5%; with TK-10 renal, 82.5%; in the test with ACHN renal, 65.8%. In addition, the growth in the test on CAKI-1 renal was 56.2%; with A498 renal it was 83.7%; in the test with CCRF-CEM leukemia, 31.4%; with MOLT-4 leukemia, 43.2%; in the test on SR leukemia, 34.9%; in the test on RPMI-8226 leukemia it was 12.8%. Moreover, the growth in the test with OVCAR-8 ovarian was 52.9%; in the test on OVCAR-5 ovarian, 113%; in the test with OVCAR-4 ovarian, 93%; in the test with IGROV1 ovarian it was 46.3%; in the test with OVCAR-3 ovarian, 21.3%; in the test on HS 578T breast, 88.2%. In addition, the growth with NCI/ADR-RES ovarian was 21.5%.

For `O=S(=O)(OCCO)c1ccccc1`, the growth was 102% with SK-MEL-2 melanoma; 103% in the test with EKVX NSCLC; 96.2% with SN12C renal; 90.4% in the test on UO-31 renal; 100% in the test on TK-10 renal; 104% with ACHN renal. Moreover, the growth in the test with CAKI-1 renal is 88.2%; with A498 renal, 110%; with CCRF-CEM leukemia, 61.8%; with MOLT-4 leukemia, 108%; in the test on SR leukemia it was 100%; in the test with RPMI-8226 leukemia, 103%. Besides, the growth in the test with OVCAR-8 ovarian was 90.6%; in the test with OVCAR-5 ovarian, 92%; with OVCAR-4 ovarian, 109%; in the test with SK-OV-3 ovarian it was 109%; in the test with IGROV1 ovarian it was 113%; with OVCAR-3 ovarian it was 112%. For the same compound, in the test with HS 578T breast, the growth is 108%.

In the case of `CCCN(CCC)c1ccc(/C=C/c2ccc3cc(OCC)ccc3n2)cc1`, the growth was 88.2% in the test with SK-MEL-2 melanoma; 86.3% in the test on EKVX NSCLC; 90.7% with SN12C renal; 71.8% in the test on UO-31 renal; 116% with TK-10 renal; 92.4% with ACHN renal. Moreover, the growth in the test on CAKI-1 renal is 85.1%; with A498 renal, 64.6%; with CCRF-CEM leukemia it was 63.4%; in the test with MOLT-4 leukemia, 53%; in the test with SR leukemia, -8.74% (active); in the test with RPMI-8226 leukemia it was 35.6%. In addition, the growth with OVCAR-8 ovarian is 94.6%; in the test with OVCAR-5 ovarian it was 110%; in the test on OVCAR-4 ovarian, 80.8%; in the test on SK-OV-3 ovarian it was 104%; in the test on IGROV1 ovarian it was 99.6%; in the test with OVCAR-3 ovarian, 132%. Further, the growth was 66.5% with HS 578T breast and 93.1% in the test with NCI/ADR-RES ovarian.

The values above are taken from PubChem BioAssay (NCI).
